Results as given in PubChem BioAssay AID504725 (Broad Institute, 2011).
Results with a measured potency or affinity are listed apart. Calls of active or inactive are those of the source. How the calls were made is not given here.

Target: KSHV LANA C-terminal domain (residues 932-1162) binding to LBS DNA (UniProt O40947)
Assay: KSHV LANA DNA-binding disruption – biochemical, fluorescence polarization, cherry-picked samples, dose response (AID 504725)
Details: MBP-C-LANA / FAM-LBS DNA fluorescence polarization, percent change from plate compound-well median; series mostly up to 35 µM

outcome, inactive:
Cc1ccc(-c2nnc(-c3ccc(NC(=O)c4ccco4)cc3)o2)cc1
Cc1cc(/C=N/Nc2ccc([N+](=O)[O-])cn2)c(C)n1-c1cccc(C(=O)O)c1
O=C(O)c1ccccc1NC(=O)c1cc(-c2ccccc2)nc2ccccc12
NNc1nc2sc3c(c2c(=O)n1C1CCCCC1)CCN(Cc1ccccc1)C3
COC(=O)c1c(C)oc2ccc(N(C(C)=O)S(=O)(=O)c3ccccc3)cc12
O=C(COc1cccc(F)c1)Nc1nc(-c2cccnc2)cs1
CCCc1nc(NCc2ccccn2)c2nnn(Cc3ccccc3F)c2n1
Oc1[nH]c2ccccc2c1N=Nc1ccccc1F
O=C(Nc1cc(Cl)ccc1-n1cncn1)c1cccs1
Cn1c2ccccc2c2cnn(CC(=O)Nc3cccc(F)c3)c(=O)c21
Cc1ccsc1/C=N/NC(=O)Cc1ccc(Cl)cc1
COc1ccc(C2c3ccc(O)cc3Oc3ncn(CCCO)c(=N)c32)cc1OC (stereo not drawn)
O=C(c1ccc2c(c1)CCN2S(=O)(=O)c1ccccc1)N1CCN(c2ccc(F)cc2)CC1
NC(=O)c1ccc(NC(=O)C2COc3ccccc3O2)cc1 (stereo not drawn)
O=C(N/N=C/c1ccc(N2CCOCC2)cc1)c1ccccn1
COc1ccc(S(=O)(=O)N2CCC(C(=O)N3CCCCC3)CC2)cc1
O=C(O)/C(=C\c1cccs1)Sc1nnc(-c2ccc(F)cc2)o1
Cc1cc(C(F)(F)F)c2c(N)c(C(=O)Nc3cc(C)on3)sc2n1
